# A number with no mark means an inactive call.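 How the source made its calls: active = MAPPIT score above the 99th percentile of random reference set scores in the same batch; inactive = at or below it.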
# B1: snRNP-U1-70K (protein)
# chain: MTQYLPPNLLALFAAREPIPFMPPVDKLPHEKKSRGYLGVAKFMADFEDPKDTPLPKTVETRQERLERRRREKAEQVAYKLEREIALWDPTEIKNATEDPFRTLFIARINYDTSESKLRREFEFYGPIKKIVLIHDQESGKPKGYAFIEYEHERDMHAAYKHADGKKIDSKRVLVDVERARTVKGWLPRRLGGGLGGTRRGGNDVNIKHSGREDNERERERYRLEREREDREGPGRGGGSNGLDARPGRGFGAERRRSRSRERRDRERDRGRGAVASNGRSRSRSRERRKRRAGSRERYDEFDRRDRRDRERERDRDREREKKKKRSKSRERESSRERRERKRERRDRERGTGSGGDVKERKPDFRDMDVIKIKEEPVDDGYPTFDYQNATIKREIDDEDEEKYRPPPAHHNMFSVPPPPILGRGNASTNPNPDNGQQSSGDPSWWRQ
# B2: Prosalpha4 (protein)
# chain: MSSRYDRAVTIFSPDGHLLQVEYAQEAVRKGSTAVGVRGANCVVLGVEKKSVAQLQEDRKVRKICMLDNHVVMAFAGLTADARIMINRAQVECQSHRLNVEDPVTLEYITRFIAQLKQKYTQSNGRRPFGISCLIGGFDADGSAHLFQTEPSGIFYEYKANATGRSAKVVREFFEKSYREEEVANEHGAVKLAIRALLEVAQSGQNNLEVAIMENGKPLKMLDTDVITDYVKIIEKEKEEELEKKKQKK
# B3: mTerf3 (protein)
# chain: MFCSALRNILRNSQNAAKNATITSQIRNLRGQQSVHHEVEVLTSPGITTKQNDKKTEPAECEGSKEVALDFRNREAHVPSFNLAAYVNNSSTLQQFLSLGVDLHSIERRKGLGDFVLKLDFEKNVKPYITFLVDQGVSPDDFGRMFTKNPLLFKEDLDDLQTRVNYLKSKRFSDEARQRILTQNPYWLMFSTRRVDRRLGYFQKEFKLSGHDLRLLATREPNAITYNMEHLRKSVFTLKEEMGFNAKELSDLVVRKPRLLMIPPDDLVERFSYIHQDMGLPHAQIVQCPELLASREFRLRERHEFLKLLGRAQYDPQKDLYISPKTIVEGNNFYFVRNVAKSDLETFDLFLKTR
# B4: Pfdn2 (protein)
# chain: MSTESAKPALSQEAIVAQFQQLRNEQRNLVNSLNTLEMDLREHKTVIETLEAADPERKCFRQIGGVLCERTVKEVLPQLVENKDFIAKTIQMVTNDLSKKGSELNKFKEEHNIKIRGEHLVAEGAKGDDAEDKAENRNVLVFN
# B5: Cyp9f2 (protein)
# chain: MLWEFFALFAIAAALFYRWASANNDFFKDRGIAYEKPVLYFGNMAGMFLRKRAMFDIVCDLYTKGGSKKFFGIFEQRQPLLMVRDPDLIKQITIKDFDHFINHRNVFATSSDDDPHDMSNLFGSSLFSMRDARWKDMRSTLSPAFTGSKMRQMFQLMNQVAKEAVDCLKQDDSRVQENELDMKDYCTRFTNDVIASTAFGLQVNSFKDRENTFYQMGKKLTTFTFLQSMKFMLFFALKGLNKILKVELFDRKSTQYFVRLVLDAMKYRQEHNIVRPDMINMLMEARGIIQTEKTKASAVREWSDRDIVAQCFVFFFAGFETSAVLMCFTAHELMENQDVQQRLYEEVQQVDQDLEGKELTYEAIMGMKYLDQVVNEVLRKWPAAIAVDRECNKDITFDVDGQKVEVKKGDVIWLPTCGFHRDPKYFENPMKFDPERFSDENKESIQPFTYFPFGLGQRNCIGSRFALLEAKAVIYYLLKDYRFAPAKKSCIPLELITSGFQLSPKGGFWIKLVQRN
# B6: up (protein)
# chain: MSDDEEYTSSEEEEVVEETREETKPPQTPAEGEGDPEFIKRQDQKRSDLDDQLKEYITEWRKQRSKEEDELKKLKEKQAKRKVTRAEEEQKMAQRKKEEEERRVREAEEKKQREIEEKRMRLEEAEKKRQAMLQAMKDKDKKGPNFTIAKKDAGVLGLSSAAMERNKTKEQLEEEKKISLSFRIKPLAIEGFGEAKLREKAQELWELIVKLETEKYDLEERQKRQDYDLKELKERQKQQLRHKALKKGLDPEALTGKYPPKIQVASKYERRVDTRSYDDKKKLFEGGWDEISKDSNEKIWNEKKEQYTGRQKSKLPKWFGERPGKKAGEPETPEGEEDAKADEDIVEDDEEVEEEVVEEEDEEAEEDEEEEEEEEEEEEEEEEEEEEEEEEEEEEEE
# B7: CG7601 (protein)
# chain: MKVQDMDKCAPSSDWNVLYWVLGTVLMPVALPLAIINIWQRFQAQKFRNQLPGKVVLITGASSGLGESLAHVFYRAGCRVILAARRTQELERVKKDLLALDVDPAYPPTVLPLDLAELNSIPEFVTRVLAVYNQVDILINNGGISVRADVASTAVDVDLKVMVVNYFGSVALTKALLPSMVKRGSGHICFISSVQGKFAIPQRAAYSASKHAMQAFADSLRAEVANKNINVSCVSPGYIRTQLSLNALTGSGSSYGKVDETTAKGMSPDKLAERILQCILRKEPDIIVSDVQAKIAYYLRHLCPSLYFWIMAKRAVKLENAEKKST
# B8: rtp (protein)
# chain: MAMDDYDDDMSSVGVTTARIENQHQQHPHQQGQHGHHQQGQGQSQYSAGAVKVGGWRYEDASRYIGEWNQRGQKHGIGHLQFADGTRYDGQFQEGLSQGVGCLWFADGAKYEGEFHQGWFHGNGIFWRADGMKYEGEFRGGKIWGLGLLTFQDFTHGFPRNEGFFQDCRFMRRRRCPEVVQRAQKCALMARSQCEHPY
# B9: Rpt6 (protein)
# chain: MTVTNRMEIESAYHKGEGFRSYYIQKIEELQLVVAEKHQNLRRLQAQRNELNAKVRMLREELQLLQEQGSYVGEVVKPMDKKKVLVKVHPEGKFVVDLDKNIDINDVTPNCRVALRNESYTLHKILPNKVDPLVSLMMVEKVPDSTYEMVGGLDKQIKEIKEVIELPVKHPELFDALGIAQPKGVLLYGPPGTGKTLLARAVAHHTECTFIRVSGSELVQKFIGEGSRMVRELFVMAREHAPSIIFMDEIDSIGSSRIESGSGGDSEVQRTMLELLNQLDGFEATKNIKVIMATNRIDILDPALLRPGRIDRKIEFPPPNEEARLDILKIHSRKMNLTRGINLRKIAELMPGASGAEVKGVCTEAGMYALRERRVHVTQEDFEMAVAKVMQKDSEKNMSIKKLWK
# B10: Vps25 (protein)
# chain: MAEFQWPWEYTFPPFFTLQPHEETRQQQLKVWTDLFLKYLRHTNRFTLSIGDQNSPLFHNEALKRRLSPELVLAILGELERSGHANPLDKRRQEWQVYWFTLEEYGNMVYDWVQETGQTNTICTLYEIASGENTSHLDFYGVDEAVLLSALRLLEEKGRCELIEMDGSHGVKFF
# B11: CG4709 (protein)
# chain: MEEYEAQLLVVEQALENAADDAQRQDLLALKNNLQELLALTRESGDEAPIDELPQQGDNLDDELQRLKSELNDLEAAGSSQTALDEERQLADLRTKYTAMVGEKCSAPHEHSWGTCYHNALICGVDDEVVMNSEGVLDARLRVLFTNPTHREMLPCSYYLEGECRFDEAKCRFSHGALVTGSSIRKYNPPDFHKLSRSRPVFALLPDRLWHRGRVLCVNFVEQICRVRLDGQDHKERERDFKFEELYPLTTDQDEDDELSSEESNSSMNDNSSDEAESDMDDLEEARRARMVELSLFTFKPTERLGAWEEFTRGIGSKLMEKMGYIHGTGLGSDGRGIVTPVSAQILPQGRSLDACMELREAANGDKDYFSVERKLKRAQRRQRKADEKAYVRESQRVDVFTFLNDSVLGPGESTQQGEQVTKKAKTNELQQHSTKTLNVETVRIADEIRRKQRDMAKVKQSLDRNSGDAQLQKRLQVQMQSHKQELATLQAQERSLSKEQQTRKSKNKMFEF
# B12: Pu (protein)
# chain: MSFTRQLSEMSASELNDAIDDTNFPQAHILSRGRNNSVCSTSSTSGTSSLADRQQNQAEEATAIAGTPVEEVAPAPALVPLAGNQRPRLILKTNGSSPDSDGTQPKTPLTPRTSTTPGHEKCTFHHDLELDHKPPTREALLPDMARSYRLLLGGLGENPDRQGLIKTPERAAKAMLYFTKGYDQSLEDVLNGAVFDEDHDEMVVVKDIEMFSMCEHHLVPFYGKVSIGYLPCNKILGLSKLARIVEIFSRRLQVQERLTKQIAVAVTQAVQPAGVAVVVEGVHMCMVMRGVQKINSKTVTSTMLGVFRDDPKTREEFLNLVNSK
# B13: Mettl14 (protein)
# chain: MSDVLKSSQERSRKRRLLLAQTLGLSSVDDLKKALGNAEDINSSRQLNSGGQREEEDGGASSSKKTPNEIIYRDSSTFLKGTQSSNPHNDYCQHFVDTGQRPQNFIRDVGLADRFEEYPKLRELIKLKDKLIQDTASAPMYLKADLKSLDVKTLGAKFDVILIEPPLEEYARAAPSVATVGGAPRVFWNWDDILNLDVGEIAAHRSFVFLWCGSSEGLDMGRNCLKKWGFRRCEDICWIRTNINKPGHSKQLEPKAVFQRTKEHCLMGIKGTVRRSTDGDFIHANVDIDLIISEEEEFGSFEKPIEIFHIIEHFCLGRRRLHLFGRDSSIRPGWLTVGPELTNSNFNSELYQTYFAEAPATGCTSRIELLRPKSPPPNSKVLRGRGRGFPRGRGRPR
# B14: Prosbeta4 (protein)
# chain: MLNNYNSLAQPMWQNGPAPGEFYNFTGGQTPVQQLPRELTTMGPYGTKHSTASSTTGTSVLGIRYDSGVMLAADTLVSYGSMARYQNIERVFKVNKNILLGGSGDFADIQSIKRNIDQKMIEDQCCDDNIEMKPKSLASWMTRVLYNRRSRMNPLYIDVVVGGVDNEGTPYLANVDLRGRSYEDYVVATGFARHLAVPLVREKKPKDRDFTAVEASELIRTCMEVLYYRDTRNISQYTVGVCSVNGCGVEGPFQVNENWTFAETIKGY
# B15: Prosbeta3 (protein)
# chain: MSILAYNGGCVVAMRGKDCVAIATDHRFGIQAQTISTDFKKVFHIGPRMFLGLTGLQTDILTVRDRLMFRKNLYETRENREMCPKPFSAMMSSFLYEHRFGPYFIEPVVAGLDPKTMEPFICNMDLIGCPNAPDDFVVAGTCAEQLYGMCETLWKPDLEPDQLFEVIAQSIVNAFDRDAMSGWGATVYIIEKDKITERTLKTRMD
# Assays:
# Assay in all cases: MAPPIT interaction score (arbitrary units); higher = stronger binary interaction signal, active = hit call of the paper
# Psi = conditions: MAPPIT configuration: N-N; pair source set: Lit-BM-16
# Prosbeta3 = conditions: MAPPIT configuration: N-C; pair source set: Lit-BM-16
# Pten = conditions: MAPPIT configuration: N-N; pair source set: DPIM
# Pfdn5 = conditions: pair source set: Lit-BM-16
# Ptp61F = conditions: MAPPIT configuration: N-N; pair source set: Lit-BS-16
# Pgd = conditions: pair source set: RRS
# Pis = conditions: MAPPIT configuration: N-N; pair source set: DPIM
# PolZ2 = conditions: MAPPIT configuration: N-N; pair source set: Finley_Y2H
# Prosalpha2 = conditions: pair source set: Lit-BM-16
# Rpt2 = conditions: MAPPIT configuration: N-N
# Rpt4 = conditions: MAPPIT configuration: N-N; pair source set: Lit-BM-16
# Pgam5 = conditions: MAPPIT configuration: N-N; pair source set: DPIM
# Prp3 = conditions: MAPPIT configuration: N-N
# Pu = conditions: MAPPIT configuration: N-C; pair source set: screen_4
# Prosbeta2 = conditions: MAPPIT configuration: N-N; pair source set: Lit-BM-16
# Prosalpha4 = conditions: MAPPIT configuration: N-N; pair source set: Lit-BM-16
# Prosbeta7 = conditions: pair source set: Lit-BM-16
# 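Further: HEK293T cells with Epo stimulation, STAT-responsive firefly luciferase reporter, fold induction versus unstimulated cells divided by the larger fold induction of two negative controls lacking either bait or prey.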
binder,measurement,setting,value
B1,MAPPIT interaction score,Psi,0.25
B2,MAPPIT interaction score,Prosbeta3,1.51
B3,MAPPIT interaction score,Pten,-0.325
B4,MAPPIT interaction score,Pfdn5; MAPPIT configuration: N-C,2.36
same,MAPPIT interaction score,Pfdn5; MAPPIT configuration: N-N,5.93 (active)
B5,MAPPIT interaction score,Ptp61F,-0.452
B6,MAPPIT interaction score,Pgd; MAPPIT configuration: N-C,1.18
same,MAPPIT interaction score,Pgd; MAPPIT configuration: N-N,0.149
B7,MAPPIT interaction score,Pis,0.037
B8,MAPPIT interaction score,PolZ2,0.217
B9,MAPPIT interaction score,Prosalpha2; MAPPIT configuration: N-C,1.08
same,MAPPIT interaction score,Prosalpha2; MAPPIT configuration: N-N,1.52
same,MAPPIT interaction score,Rpt2; pair source set: Finley_Y2H,2.59
same,MAPPIT interaction score,Rpt2; pair source set: Lit-BM-16,2.59
same,MAPPIT interaction score,Rpt4,-0.794
B10,MAPPIT interaction score,Pgam5,2.9 (active)
B11,MAPPIT interaction score,Prp3; pair source set: Lit-BM-16,2.3
B12,MAPPIT interaction score,Pu,5.06 (active)
B13,MAPPIT interaction score,Prp3; pair source set: Curagen_high_conf,1.8
B14,MAPPIT interaction score,Prosbeta2,2.07
B15,MAPPIT interaction score,Prosalpha2; MAPPIT configuration: N-N,1.33
same,MAPPIT interaction score,Prosalpha4,-0.232
same,MAPPIT interaction score,Prosbeta7; MAPPIT configuration: N-C,0.398
same,MAPPIT interaction score,Prosbeta7; MAPPIT configuration: N-N,0.197

# Reference: the supplement of paper PMC10105736
